Compound activity deposited in PubChem BioAssay by National Center for Advancing Translational Sciences (NCATS).
Only some compounds are listed: those with a hit (about 6.8% of all), similar ones and a draw of the others.
MCF10A rereplic: A quantitative high throughput screen for small molecules that induce DNA re-replication in MCF 10a normal breast cells; MCF 10A DNA re-replication, Hoechst nuclear intensity, 48 h; Potency, µM (doses to about 46.1 µM), inactives show top-dose activity, positive = re-replication, hits mostly activators; hit rate 2.9% among 350,000; AID 624296, 2012; also: % of control where 0% means no effect; nearly all actives have a fitted effect of over 50% in size
SW480 rereplic: A quantitative high throughput screen for small molecules that induce DNA re-replication in SW480 colon adenocarcinoma cells; AID 624297, 2012; SW480 DNA re-replication, Hoechst DNA content imaging, 48 h; Potency, µM (series often up to 46.1 µM), without a hit: at the highest dose re-replication activation, actives largely listed as activators; hit rate 1.8% among 340,000; also: % of control where 0% means no effect; nearly all actives have a fitted effect of over 55% in size
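Image-based read-out: total Hoechst fluorescence of nuclei (405 nm excitation, 500-530 nm emission), with hits raising the fraction of high-intensity nuclei. SW480 colon cells incubated 48 hr with compounds at 37 C.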
TSG101-PTAP inh: qHTS Assay for Iinhibitors of HIV-1 Budding by Blocking the Interaction of PTAP/TSG101; Tumor susceptibility gene 101 protein (Homo sapiens), Q99816; Fluorescence polarization, FITC-PTAP peptide / Tsg101 binding; Potency, µM (doses to about 115 µM), for inactives: at the highest dose activity change, negative = inhibition, most hits filed as inhibitors; 340,000 tested, under 10 active; AID 493005, 2010; active = well fitted inhibition curve with a large enough effect in the main read-out, with a control signal flat, not every such curve was filed as active; inconclusive = small, poorly fitted or top-dose-only effect, or effect the other way, or a change in a side signal; inactive = no such curve, though single readings can be large or run the other way; also: % of control where 0% means no effect
Target sequence (Q99816 whole entry, looked up): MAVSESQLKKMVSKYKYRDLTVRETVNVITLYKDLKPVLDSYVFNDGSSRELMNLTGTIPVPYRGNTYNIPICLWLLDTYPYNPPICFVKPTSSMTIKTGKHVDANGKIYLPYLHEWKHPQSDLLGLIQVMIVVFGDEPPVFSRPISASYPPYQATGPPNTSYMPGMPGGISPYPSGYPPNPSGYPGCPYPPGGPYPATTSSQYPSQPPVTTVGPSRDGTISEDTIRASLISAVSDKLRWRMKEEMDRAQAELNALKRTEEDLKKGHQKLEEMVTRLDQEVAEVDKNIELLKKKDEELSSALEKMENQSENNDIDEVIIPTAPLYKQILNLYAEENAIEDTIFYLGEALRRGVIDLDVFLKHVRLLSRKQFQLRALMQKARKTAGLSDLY
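Steps: Tsg101 binding domain dispensed (10 uM final), compounds pinned in DMSO, FITC-labeled PTAP-motif peptide added (50 nM final); after 20 min binding at room temperature, polarization measured.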
KB-3-1 cytotox: qHTS assay for MDR1-selective chemotherapeutics: Primary screen using the parental adenocarcinoma cell KB-3-1 | KB-3-1 viability, CellTiter-Glo ATP luminescence, 72 h | Potency, µM (doses to about 46.1 µM), actives largely listed as cytotoxic | hit rate 1.4% among 400,000 | AID 1347075, 2019; also: % is scaled to controls: 0 for no effect and ±100 for the full control effect; nearly all actives have a fitted effect of over 60% in size
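Multi-concentration cytotoxicity screen in KB-3-1 cells grown in DMEM lacking phenol red with 10% FBS. After 72 h at 37 °C with compound, ATP-dependent luminescence was recorded.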
PINK1 expr mod: A Quantitative High throughput Screen to Identify Chemical Modulators of PINK1 Expression; hit rate 0.2% among 410,000; PINK1 immunofluorescence, high-content cytometry, 24 h; Potency, µM (highest dose often 76.6 µM), inactives show top-dose activation (PINK1 increase), hits mostly activators; active = well fitted activation curve with a large enough effect; inconclusive = small, poorly fitted or top-dose-only effect; cell line not stated here; also: % of control where 0% means no effect; nearly all actives have a fitted effect of over 65% in size
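Cells are seeded, rested 12 hours, then given compound at five concentrations or DMSO for 24 hours. After fixation, blocking and antibody staining, PINK1 amount and mitochondrial localization are scored; CCCP serves as control.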
KB-V1 cytotox: qHTS assay for MDR1-selective chemotherapeutics: Primary screen using the drug-selected MDR subline cells KB-V1. Potency, µM (series often up to 46.1 µM), most hits filed as cytotoxic. AID 1347076, 2019. KB-V1 MDR cells viability, CellTiter-Glo, 72 h. hit rate 3.4% among 400,000; also: % is scaled to controls: 0 for no effect and ±100 for the full control effect; nearly all actives have a fitted effect of over 60% in size
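Drug-selected KB-V1 cells, grown in DMEM lacking phenol red with 10% FBS, receive compound titrations; after three days at 37 degrees C, surviving cell ATP is quantified by CellTiter-Glo luminescence and responses normalized and curve-fitted.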
The depositor's hits bear a star; i = inactive; ? = inconclusive; nt = not tested or not shown; ! = not active in a repeat; [ ] = dose if it differs, or a comment. Unless noted, calls follow the shape of the dose curve; as a rule, active = well fitted curve in the direction sought with a large enough effect; inconclusive = small, poorly fitted or top-dose-only effect, or another doubt; inactive = no such curve, though single readings can be large; an effect the other way counts as inactive or inconclusive. Potency is read from the fitted curve at half-maximal effect.

SMILES	MCF10A rereplic	SW480 rereplic	TSG101-PTAP inh	KB-3-1 cytotox	PINK1 expr mod	KB-V1 cytotox
COc1ccc(-c2cnc3c(c2)CCC3(C#N)C#N)cc1	4.1µM*	3.3µM*	-11%	i	18%	i
CCOC(=O)c1cnc(NCc2ccccc2)nc1C	10%	-18%	-5%	?	nt	i
O=C1NC(Cc2ccccc2)c2nc3cc(F)c(F)cc3c(=O)n2-c2cc3ccccc3cc21 (stereo not given)	nt	nt	nt	15µM*	7%	?
Cc1ccccc1N/C(SCc1ccc(Cl)cc1)=C(/C#N)C(=O)NCc1ccco1	19%	?	-7%	?	-2%[38.3 µM]	12µM*
CCN(CC)C(=O)C1=C(C)Nc2nc3ccccc3n2C1c1ccc(Br)cc1 (stereo not given)	nt	nt	nt	i	2%	i
O=[N+]([O-])c1ccc(C=NN2CCOCC2)s1	nt	nt	nt	i	0%	i
O=S(=O)(c1cccs1)N1CCN(c2nc(-c3cccs3)nc3ccccc23)CC1	nt	nt	nt	nt	0%	nt
CC(C)(C)C(=O)NC(=S)NNC(=O)c1ccc(-c2ccccc2)cc1	?	?	-1%	?	-1%	9.2µM*
CCn1c2ccccc2c2cc(NS(=O)(=O)c3ccc(C)cc3)ccc21	18µM*	?	-1%	?	2%	?
COc1ccc(OC(=O)c2cccc(S(=O)(=O)N3CC(C)OC(C)C3)c2)cc1 (stereo not given)	-4%	2%	-2%	i	1%	i
CCc1nc2ccc(C(=O)N3CCN(c4ccccc4)CC3)cn2c1N(C)CCCc1ccccc1	nt	nt	nt	?	1%	?
COc1ccc(OC)c(-c2csc(NC(=O)Cn3[nH]c(=O)c4ccccc4c3=O)n2)c1	?	8.2µM*	1%	i	5%	i
COc1cc2c(NC3CCN(C)CC3)nc(N3CCCN(C)CC3)nc2cc1OCC1CCCCN1 (stereo not given)	nt	nt	nt	?	0%	i
O=C(/C=C/c1ccc(Cl)cc1)NC(=S)Nc1ccccc1C(=O)O	?	16µM*	-7%	i	1%	i
CCCCCCSc1cc(-c2nc3ccc(C)cn3c2NCc2ccccc2)ccc1OC	?	?	1%	?	?	13µM*!
O=C(CCCCCn1c(=S)[nH]c2cc3c(cc2c1=O)OCO3)N1CCN(Cc2ccccc2)CC1	21µM*	?	-8%	i	0%	i
CC(=O)NCC(=O)NCC1Cc2cc(C)cc(-c3ccccn3)c2O1 (stereo not given)	nt	nt	nt	nt	1%	nt
N#C/C(=C\c1ccc(Sc2ccc(Cl)cc2)o1)c1nc2ccccc2[nH]1	15µM*	?	-1%	i	?	15µM*
CN(C)CCNc1ncnc2sc(-c3ccccc3)cc12	?	22%	0%	i	-1%	i
O=C(/C=C/c1ccccc1)N1CCN(c2c(Cl)cccc2[N+](=O)[O-])CC1	26µM*	26%	-1%	i	-2%	i
O=C(CN1CCN(c2ccccc2)CC1)N1CCN(c2ccccc2)CC1	-4%	0%	1%	i	-2%	21µM*
N/C(=N\OC(=O)c1ccc([N+](=O)[O-])cc1)c1cccnc1	-4%	-9%	0%	i	1%	i
COc1ccc(CC(=O)Nc2ccccc2N2CCCC2)cc1	-1%	?	0%	i	1%	i
C=CCc1cc(Cl)ccc1OCCCNC(C)CC (stereo not given)	?	18%	2%	?	-2%	13µM*
Cc1[nH]c2ccccc2c1C(c1ccccc1)c1ccc(Cl)s1 (stereo not given)	nt	nt	nt	i	23%	i
SMILES	MCF10A rereplic	SW480 rereplic	TSG101-PTAP inh	KB-3-1 cytotox	PINK1 expr mod	KB-V1 cytotox
Cc1nc2c(C(=O)NCCC(C)C)cnn2c(C)c1Cc1c(F)cccc1Cl	nt	nt	nt	i	-1%	?
CCCCCn1c(=N)n(CC(O)COc2cccc(C)c2)c2ccccc21 (stereo not given)	nt	nt	nt	i	-2%	?
CCc1ccccc1N(CC)C(=O)c1c(C)oc2ncnc(N3CCOCC3)c12	nt	nt	nt	nt	1%	nt
O=C(Nc1ccon1)c1ccc(OC2CCCC2)cc1	2%	-3%	-2%	i	3%	18µM*
COc1ccc(CC(N)c2csc(NC(=O)c3ccccc3)n2)cc1 (stereo not given)	nt	nt	nt	i	1%	i
CC(=O)c1c(C)[nH]c(C(=O)CSc2ncnc3sc(-c4ccccc4)cc23)c1C	11%	nt	-3%	i	4%	7.3µM*
CC(=O)c1c(C)[nH]c(C(=O)CSc2nnc(-c3ccco3)n2Cc2ccccc2)c1C	15%	-2%	-4%	i	-3%	18µM*
Cc1ccc(Cn2c(=N)n(CC(O)COc3ccccc3)c3ccccc32)cc1 (stereo not given)	12%	?	0%	i	-3%	16µM*
Fc1ccc2c(c1)C1C=CCC1C(c1cc3c(cc1Br)OCO3)N2 (stereo not given)	23µM*	?	-2%	?	27%[38.3 µM]	?
Cc1cc(C)cc(C(=O)Nc2ccc(-c3nc4ncccc4o3)cc2)c1	nt	nt	nt	i	11%	i
COc1cc(/C=C/C(=O)N2CCOCC2)ccc1OCc1ccccc1	43%	-4%	-1%	?	2%	i
COc1ccccc1-c1nnc(SC2CCc3ccccc3NC2=O)s1 (stereo not given)	-2%	5%	-7%	i	-1%[38.3 µM]	5.8µM*
Cc1ccc(S(=O)(=O)N2CCCN(S(=O)(=O)c3ccc4ccccc4c3)CC2)cc1	8%	?	-8%	i	0%[38.3 µM]	8.2µM*
N/C(=N\OC(=O)c1ccc(Cl)c([N+](=O)[O-])c1)c1ccccn1	21µM*	?	-4%	i	-2%	i
CC(C)C1N=C2c3ccccc3N=C(SCC(=O)NCc3ccc(Cl)cc3)N2C1=O (stereo not given)	nt	nt	nt	i	0%	i
COc1ccc(-c2c(C#Cc3ccc(N(C)C)cc3)c3ccccc3n2C)cc1	?	?	-1%	i	18µM*	i
O=C(NCc1cccnc1)/C(=C/c1ccc(-c2cccc(Cl)c2)o1)S(=O)(=O)c1ccccc1	?	4%	-5%	i	-3%	?
CCOC(=O)C1=C(C)N(c2ccccc2)C(=O)/C1=C\c1ccc(O)c(OC)c1	?	24%	-4%	i	2%	i
